From the supplement of paper PMC12636033
± gives the standard deviation of the averaged measurements. In all, about 33,000 sequences were measured (“E-score (rank enrichment, -0.5 to 0.5)”: median about -0.0075, highest 2% from about 0.23 on). The list comes from a sample in which the highest values are over-represented; it also holds similar and randomly drawn sequences.

The sequences below were run on WT Max(13-93) synthetic (M65Nle) (assay: PBM 8-mer E-score (E-score (rank enrichment, -0.5 to 0.5)); higher = stronger preferential binding).
Experimental: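 Protein binding microarray (universal PBM chip covering all 10-mers in fixed probe flanks) with chemically synthesized human Max(13-93) bHLH-LZ analogs (not full-length Max) bearing noncanonical residues (hArg, Tha, Aib, Nle at 65) and aromatic Cys staples. Read-out per 8-mer (and its reverse complement): E-score (rank-based enrichment, -0.5 to 0.5) and Z-score of median probe intensity.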

Row | Sequence | PBM 8-mer E-score
1 | CCAGAATA | -0.0319 ± 0.024
2 | GGGGGCTA | -0.0501 ± 0.18
3 | CTGGTCCA | -0.128 ± 0.094
4 | GACTTCTA | -0.0184 ± 0.13
5 | AAGTGCAT | 0.115 ± 0.097
6 | ATAACCAC | 0.288 ± 0.07
7 | AAACGTGA | 0.146 ± 0.13
8 | AGCATGCC | 0.12 ± 0.022
9 | AGTAGTTC | -0.116 ± 0.027
10 | CACACGCA | 0.174 ± 0.028
11 | CAACGCAG | -0.158 ± 0.021
12 | AAAAACCA | 0.238 ± 0.057
13 | AACCGCAT | -0.102 ± 0.13
14 | CCACGAGC | -0.0509 ± 0.015
15 | GAACCTAA | -0.143 ± 0.099
16 | TATATAGA | 0.104 ± 0.084
17 | CCCACGCC | -0.00325 ± 0.11
18 | ATGATAAT | 0.251 ± 0.078
19 | CTAACCAC | 0.139 ± 0.0048
20 | AAACAAAA | 0.284 ± 0.023
21 | CCGTGTCC | -0.00903 ± 0.072
22 | CCACGTCC | -0.0561 ± 0.11
23 | CATGCTTA | 0.246 ± 0.045
24 | CGCATCAG | -0.138 ± 0.15
25 | AATGTGGG | 0.18 ± 0.032

Row | Sequence | PBM 8-mer E-score
26 | GATGCACA | -0.00554 ± 0.026
27 | AATGCAAA | 0.143 ± 0.091
28 | CGATGCCC | -0.19 ± 0.045
29 | AGTGCAGA | 0.0828 ± 0.16
30 | AATGAATT | 0.128 ± 0.086
31 | CATTGGCA | -0.0219 ± 0.039
32 | TCGTGGCA | 0.219 ± 0.1
33 | CGCTGCAA | -0.0409 ± 0.02
34 | GAATTGCA | 0.06 ± 0.059
35 | GGTAAACA | 0.0182 ± 0.025
36 | CCTAATTA | 0.138 ± 0.094
37 | AGATGTTG | -0.133 ± 0.11
38 | AGCGTGCA | 0.285 ± 0.03
39 | ACGTCCCC | 0.0319 ± 0.084
40 | CGCGTGCC | 0.124 ± 0.062
41 | GTATATTA | 0.226 ± 0.027
42 | ACAAAGAT | 0.0862 ± 0.049
43 | AAAAAACA | 0.158 ± 0.071
44 | AATTATGT | 0.178 ± 0.038
45 | AAATCAAC | 0.129 ± 0.0028
46 | AAGATAAG | 0.152 ± 0.024
47 | TATAAAAA | 0.258 ± 0.13
48 | ACGTTATA | 0.241 ± 0.038
49 | GATTCATA | -0.0144 ± 0.0027
50 | CAGATTGG | -0.114 ± 0.072

Row | Sequence | PBM 8-mer E-score
51 | GTTACATA | 0.113 ± 0.0025
52 | ACGAACCG | -0.0438 ± 0.041
53 | ACCATTCC | 0.00607 ± 0.099
54 | CAGAGAAC | -0.0299 ± 0.06
55 | CATTCCGG | -0.206 ± 0.049
56 | AGTTGCTC | -0.143 ± 0.047
57 | CCGTGACG | -0.0153 ± 0.0018
58 | TTACAAAA | 0.225 ± 0.024
59 | CTACAAAA | 0.0614 ± 0.0036
60 | AAAAGTAT | 0.237 ± 0.021
61 | ATGTGTGG | 0.148 ± 0.055
62 | CCCCCAGG | -0.289 ± 0.17
63 | ACAGCATC | 0.0804 ± 0.099
64 | AACAGACT | 0.125 ± 0.061
65 | AATATACT | 0.104 ± 0.069
66 | AACACATC | -0.0183 ± 0.028
67 | AAAAATAA | 0.0936 ± 0.097
68 | AATTATCC | 0.0573 ± 0.0067
69 | AGGCCTGG | -0.294 ± 0.061
70 | ATAAAAAA | 0.19 ± 0.044
71 | ACATAATC | 0.111 ± 0.029
72 | ACCTATTG | 0.157 ± 0.01
73 | ATGTGTTC | 0.106 ± 0.0063
74 | ATGTTTAG | 0.278 ± 0.063
75 | GAGATGCC | 0.078 ± 0.063

Row | Sequence | PBM 8-mer E-score
76 | CCGCCCCG | 0.236 ± 0.075
77 | AACTATAA | 0.269 ± 0.028
78 | AAGAAATG | 0.101 ± 0.04
79 | CCGTGCTA | -0.0393 ± 0.0021
80 | ACAGCAGA | -0.0839 ± 0.019
81 | AGGACGGG | -0.111 ± 0.0023
82 | AATGTGAC | -0.0272 ± 0.014
83 | ATGACAAC | 0.166 ± 0.029
84 | AACACGCC | 0.0311 ± 0.14
85 | ACCCACGA | -0.0551 ± 0.047
86 | GCGCTCTA | -0.19 ± 0.062
87 | TCGGTAAA | 0.0761 ± 0.071
88 | AATCACGC | 0.188 ± 0.042
89 | CTTTTCTA | 0.0691 ± 0.035
90 | ACGCGTGA | 0.219 ± 0.081
91 | CCCATCGA | -0.073 ± 0.074
92 | TGTTTCAA | 0.241 ± 0.011
93 | ACCGGAGT | -0.185 ± 0.077
94 | AACGCAGC | -0.1 ± 0.048
95 | CTGTATGA | 0.012 ± 0.079
96 | ATTAACGG | 0.153 ± 0.089
97 | AAAGGATC | -0.108 ± 0.042
98 | ATTTCAAG | 0.112 ± 0.2
99 | AGGGGGGG | -0.162 ± 0.1
100 | GCACATGC | 0.251 ± 0.032

Row | Sequence | PBM 8-mer E-score
101 | ATTGTAGA | 0.302 ± 0.0094
102 | CTGCATAA | 0.0963 ± 0.024
103 | CATATGCC | 0.118 ± 0.036
104 | AAAGAATA | 0.241 ± 0.039
105 | AATTATCG | 0.132 ± 0.064
106 | ACGTGTTA | 0.333 ± 0.053
107 | ACCCCGCG | -0.0797 ± 0.15
108 | CCAAACTA | 0.165 ± 0.012
109 | TACGCCAA | 0.0646 ± 0.021
110 | CATAACAG | 0.125 ± 0.021
111 | GATACTGA | -0.0332 ± 0.11
112 | AACTTGCA | 0.193 ± 0.046
113 | CCGCACTC | -0.0409 ± 0.033
114 | GTATATAA | 0.102 ± 0.091
115 | AATGCCTG | -0.0228 ± 0.16
116 | GTAACAAA | 0.126 ± 0.0055
117 | ATGCATTC | 0.197 ± 0.016
118 | AGGTGACC | -0.1467 ± 0.00024
119 | ATAGAGTC | -0.13 ± 0.093
120 | ATTGCCTC | 0.0622 ± 0.064
121 | ATGTGCGG | 0.0139 ± 0.1
122 | ATAATACG | 0.179 ± 0.092
123 | CAAAAACC | 0.241 ± 0.035
124 | AAGTGATG | 0.0833 ± 0.02
125 | CTCAACAC | 0.202 ± 0.084

Row | Sequence | PBM 8-mer E-score
126 | ATTTGTGC | 0.0791 ± 0.13
127 | ATATAACG | 0.299 ± 0.0035
128 | ACTTGCTA | 0.0291 ± 0.18
129 | CAATAATG | 0.0933 ± 0.042
130 | GGCGGATA | -0.183 ± 0.13
131 | TAATCACA | 0.201 ± 0.049
132 | CATCGGAA | -0.106 ± 0.077
133 | TGAGATAA | 0.116 ± 0.07
134 | GTGGTTTA | 0.179 ± 0.053
135 | AATATATA | 0.175 ± 0.01
136 | GCATGTAA | 0.239 ± 0.0044
137 | ATTTATTA | 0.152 ± 0.031
138 | ATGCGCAT | 0.285 ± 0.06
139 | AAAGATAG | 0.0319 ± 0.07
140 | AGCGTGCG | 0.0436 ± 0.017
141 | AACGTGTC | 0.189 ± 0.014
142 | AAGGAGGA | -0.0623 ± 0.0073
143 | AGGGAGTC | -0.0877 ± 0.012
144 | ACATGCGT | 0.313 ± 0.081
145 | ACAACGTA | 0.024 ± 0.002
146 | GATGTTTA | 0.0913 ± 0.016
147 | AAAATGAC | 0.174 ± 0.013
148 | AATGTAAT | 0.12 ± 0.11
149 | GTTTCCGA | 0.0231 ± 0.1
150 | CCACGCGG | 0.433 ± 0.024

Row | Sequence | PBM 8-mer E-score
151 | CAGAGCGA | -0.0911 ± 0.044
152 | ATCATTAG | 0.209 ± 0.02
153 | AATAAAAA | 0.256 ± 0.11
154 | AAAAGAGT | 0.0215 ± 0.025
155 | GCATGCGA | 0.238 ± 0.0068
156 | CACCCTCC | 0.202 ± 0.054
157 | ATTTCGTC | 0.242 ± 0.011
158 | ATGATTTA | 0.178 ± 0.027
159 | ACGTTCGA | -0.101 ± 0.043
160 | GTAAGTTA | 0.0737 ± 0.022
161 | TGTATACA | 0.307 ± 0.074
162 | AGCCGTCA | -0.0749 ± 0.036
163 | ACGTGCAG | 0.325 ± 0.063
164 | ACACACAT | 0.208 ± 0.024
165 | ATTATTAA | 0.172 ± 0.066
166 | CCGTGGAC | -0.137 ± 0.023
167 | CATGATGC | 0.124 ± 0.073
168 | CCGCAGAG | -0.0777 ± 0.023
169 | ACATGTAA | 0.317 ± 0.0085
170 | TGTGTTAA | 0.226 ± 0.034
171 | ACAACACA | 0.23 ± 0.091
172 | ATAAAACA | 0.24 ± 0.0041
